# Results from PubChem BioAssay AID1839 (Johns Hopkins Ion Channel Center, 2009).
# In all, about 2,400 compounds went through this assay and about 220 (9.2%) were called active. For the sample, actives were picked, then their nearest neighbours and some compounds at random. Values without a mark were called inactive.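 How the source made its calls: active means signal change above the mean of dofetilide-free buffer controls plus 3 SD, so a positive margin; inactive means the rest.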
# Assay: nonspecific flux effects in parental CHO-K1, confirmation, counter-screen for hERG block protection project, cell-based, CHO-K1 parental line, FluxOR thallium flux (AID 1839);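 further: compounds applied alone with no dofetilide to cells lacking hERG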
# Conditions: CHO-K1 parental cells, FluxOR thallium flux fluorescence; at 10 µM
row,SMILES,"signal change vs control minus 3*SD hit threshold (margin above threshold, higher = more increase)"
1,O=c1c(O)c(-c2cccs2)oc2ccccc12,39.2% (active)
2,COc1ccc(C(=O)CC(=O)C(=O)Nc2ccccc2)cc1,-20.3%
3,O=C(NC(=S)N1CCCC(C(F)(F)F)C1)c1ccc(F)cc1 (stereo not drawn),4.7% (active)
4,Cc1noc(C)c1CSc1ncnc2sc3c(c12)CCCCC3,-14.1%
5,CC(C)OC(=O)c1c(NS(=O)(=O)c2ccccc2)sc2c1CCCC2,-18.4%
6,CC(C)N(Cc1ccccc1)C(=S)NC(=O)C1(C)CC1(Cl)Cl (stereo not drawn),-9.7%
7,CCc1nccn1S(=O)(=O)c1ccc2ccc(C)cc2c1,-33.5%
8,CC(Oc1ccc(Br)cc1)c1nc2c3ccccc3nc(=S)n2[nH]1 (stereo not drawn),-25%
9,Cc1ccccc1NC(=S)NC(=O)c1cc(-c2ccccc2)nc2ccccc12,-15.1%
10,COC(=O)c1sc(NC(=S)NC(=O)c2ccc(C)cc2)nc1C,-19.1%
11,COc1nnc(-c2ccc(C)c(S(=O)(=O)NC(C)(C)CO)c2)c2ccccc12,-25.8%
12,COc1ccc(C(=O)N(CN2CCCC2=O)c2ccc(C)cc2)cc1,-4.3%
13,COc1ccc(-c2csc(NC(=S)NC(=O)c3ccco3)n2)cc1Br,-15.8%
14,CCOc1cc(/C=C2/C(=O)ON=C2C)ccc1O,-38.8%
15,O=c1c2[nH]c3ccccc3c2nc2n1CCCS2,-3.7%
16,Cc1nnc(NC(=O)C2CCCN(S(=O)(=O)c3ccccc3C(F)(F)F)C2)s1 (stereo not drawn),-12.2%
17,Cc1ccc(C)n1-n1c(C)nc2scc(-c3ccccc3)c2c1=O,-33.2%
18,S=c1nc(C2CCCCC2)[nH]c2ccccc12,-20.4%
19,CN(C(=S)NC(=O)c1ccccc1Br)C1CCCCC1,-13.4%
20,Cc1ccc(-c2c(=O)n(O)c3ccccc3[n+]2[O-])cc1,15.9% (active)
21,Cc1cccc(NC(=O)CN2C(=O)S/C(=C\c3cccn3-c3cccc(C(=O)O)c3)C2=O)c1,-27.2%
22,Cc1ccc(Cc2c[nH]c(=S)s2)cc1,-4.6%
23,COc1ccc(OC)c(NC(=O)C(=O)NNC(=O)c2cccs2)c1,-26.1%
24,O=C(NC(=S)Nc1ccc(C(F)(F)F)cc1)c1csnn1,48.4% (active)
25,CC1=NN(C(=O)c2ccccc2Br)C(O)(c2ccc(Cl)cc2)C1 (stereo not drawn),-36.1%
26,C=CCNC(=S)NC(=O)c1ccc(C)c(Br)c1,-26.8%
27,O=C(NCC(c1cccs1)N1CCOCC1)c1cc(S(=O)(=O)N2CCOCC2)ccc1F (stereo not drawn),-28.4%

row,SMILES,"signal change vs control minus 3*SD hit threshold (margin above threshold, higher = more increase)"
1,CCc1ccc(C(=O)NNC(=O)c2ccc(=O)n(C)n2)cc1,-31%
2,CCOC(=O)c1sc(NC(=S)NC(=O)c2ccccc2)nc1C,-3.4%
3,CC(NC(=O)CCCn1cc([N+](=O)[O-])cn1)c1ccccc1 (stereo not drawn),-29.8%
4,Cc1ccc(S(=O)(=O)NC(=S)NC2CCCCC2)cc1,-13%
5,O=C(NC(=S)NCCC1=CCCCC1)c1ccco1,22.8% (active)
6,S=c1[nH]c2cc(Cl)ccc2s1,38.9% (active)
7,CCSc1nnc(NC(=O)Cn2cnc3c2c(=O)n(C)c(=O)n3C)s1,-29.2%
8,Cc1ccc(Cn2c(=S)[nH]c3ccccc3c2=O)cc1,-14.9%
9,COc1cc(C2NC(=O)NC(O)(C(F)(F)F)C2C(C)=O)cc(OC)c1OC (stereo not drawn),-34.1%
10,O=[N+]([O-])c1cc(S(=O)(=O)/N=C(/c2ccccc2)N2CCOCC2)ccc1Cl,-31.7%
11,O=C(NC(=S)Nc1ccccc1N1CCCC1)c1ccco1,-20.8%
12,CCOC(=O)N/N=C/C=C/c1ccccc1[N+](=O)[O-],-14.5%
13,Cc1ccc(OCCC(=O)OC(C)C(=O)NC2CC2)cc1 (stereo not drawn),-26.5%
14,NC(=O)Cn1c2[n+](c3ccccc31)CC(O)CS2 (stereo not drawn),-25.7%
15,CCCN(Cc1ccccc1)C(=S)NC(=O)c1ccccc1[N+](=O)[O-],24.3% (active)
16,Cc1c(OC(C)C(=O)NCCN2CCOCC2)ccc2c3c(c(=O)oc12)CCC3 (stereo not drawn),-28.3%
17,CCCOc1ccc(-c2c(=O)n(O)c3ccccc3[n+]2[O-])cc1,29.7% (active)
18,CCN1C(=O)/C(=C/c2ccc(C)s2)NC1=S,1.1% (active)
19,O=C(COc1ccccc1Cl)NC(=S)Nc1ccccc1N1CCCC1,-25.7%
20,Cc1ccc(NC(=S)NC(=O)c2sc3ccccc3c2Cl)c(C(=O)O)c1,-25.3%
21,O=C(O)Cc1cc(I)c(Oc2ccc(O)c(I)c2)c(I)c1,7.3% (active)
22,O=C(Nc1nc2c(Br)cc(Br)cc2c(=O)s1)C1CCC1,-21%
23,Cc1ccccc1NP(=O)(c1ccccc1)c1nc2ccccc2s1 (stereo not drawn),-31.9%
24,COc1cccc2sc(Nc3nnc(-c4cccs4)o3)nc12,14.3% (active)
25,CCc1ccc(NC(=O)C(=O)NNC(=O)COc2cccc(OC)c2)cc1,-13.5%
26,CCOC(=O)C1=NN(C(=O)c2ccccc2)C(O)(c2ccc(C)cc2)C1 (stereo not drawn),-27.5%
